From PubChem BioAssay AID686971 (National Center for Advancing Translational Sciences (NCATS), 2013) come the findings set out here.

Screen size: about 360,000 compounds; about 7,500 (2.1%) were called active. A call without a number means that no potency is given here. Inconclusive results (about 8%) are left out. Calls come from the whole dose curve; as a rule, active = well fitted cell-killing curve with a large enough effect; inconclusive = small, poorly fitted or top-dose-only effect, or effect the other way, or another doubt; inactive = no such curve, though single readings can be large or run the other way. The full list was thinned out, with actives kept by preference.
Potency is the fitted concentration of half-maximal effect.

This assay in a line: qHTS for induction of synthetic lethality in tumor cells producing 2HG: qHTS for the HT-1080-IDH1KD cell line. The conditions noted are these: HT-1080 IDH1 knockdown viability, ATP luminescence, 48 h; series mostly up to 46.1 µM. The method in brief:
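Luminescent ATP read-out (CellTiter-Glo, 10 min at room temperature) after 48 h compound exposure at 37 °C gave viability of IDH1-knockdown HT-1080 cells. Activity was normalised to DMSO and cell-free wells, then fitted as concentration-response curves.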
As for `COc1cc(/C=N/NC(=O)c2cc(-c3ccccc3C)nc3ccccc23)cc(OC)c1O`, the Potency entry is “inactive”.

`CCN1/C(=C/c2ccc3ccc(C)cc3[n+]2CC)Sc2ccccc21`: the Potency was 20.6 µM (active).

For `COc1ccc2c(c1OC)C(=O)OC2Nc1nc(-c2ccccc2)cs1` (stereo not drawn), the Potency is 10.3 µM (active). Take `COc1ccc(-c2c(-c3ccc(OC)cc3O)nc(C)nc2C(F)(F)F)cc1`: the Potency entry was “inactive”. Regarding `CCOC(=O)[C@]12CCCC=C1N(CCC1=CCCCC1)C(=O)[C@H](CC(=O)N1CCOCC1)C2`, the Potency entry was “inactive”.

`COc1cc(/C=C2\Oc3ccc(C#Cc4ccc(O)cc4)cc3C2=O)cc(OC)c1`: the Potency entry is “inactive”. `Cc1ccc2nc(-c3ccccn3)cc(C(=O)Nc3ccc4c(c3)OCO4)c2c1`: the Potency result was “inactive”. As for `O=C(CCN1CCCCC1)Nc1ccc(F)c(F)c1`, the Potency entry is “inactive”. Consider `COc1ccc(Cl)cc1NC(=O)CN(C)C(=O)c1cn(-c2ccccc2)nc1-c1cccs1`, for which the Potency entry was “inactive”. With `Cc1ccc(F)c(S(=O)(=O)NC(=O)C2(C)CCN2C(=O)c2ccco2)c1` (stereo not drawn) the entry was “inactive”; with `Cc1cc(C(=O)Nc2nnc(C3CC3)s2)c(C)s1`, “inactive”.

For the compound `COCCCN1C(=O)C(CC(=O)NCc2cccs2)CC(C(=O)N2CCOCC2)=C1C` (stereo not drawn), the Potency entry was “inactive”. Turning to `CCOc1ccc(CCNC(=O)COC(=O)c2ccc(C)c(S(=O)(=O)N3CCOCC3)c2)cc1OCC`, the Potency result is “inactive”. As for `Cc1cc(C)c2c(=O)n3c(nc2c1)C(CC(C)C)NC(=O)c1cc2ccccc2cc1-3` (stereo not drawn), the entry is “inactive”; as for `Cc1cccc(CN2CCN(C3CN(Cc4cn(Cc5cc(C)cc(C)c5)nn4)S(=O)(=O)C3)CC2)c1` (stereo not drawn), “inactive”. As for `CC(C)(C)CC(=O)Nc1nc(C(N)Cc2ccc(C(F)(F)F)cc2)cs1` (stereo not drawn), the figure is 18.4 µM (active); as for `COC(=O)[C@]12CCCCC=C1N(Cc1ccccc1)C(=O)[C@H](CC(=O)NCc1ccc(C)o1)C2`, “inactive”; as for `CC1(C(=O)NS(=O)(=O)c2cccc(OC(F)F)c2)CCN1C(=O)C1CC1` (stereo not drawn), “inactive”. For `Cc1ccc(S(=O)(=O)N2CC3C(=O)C[C@@H](c4ccccc4Cl)N(S(=O)(=O)c4ccc(C)cc4)C3CC2c2ccccc2)cc1` (stereo partly drawn), the Potency entry is “inactive”. As for `S=C(Nc1ccc(Br)cc1Cl)NC1CCN(Cc2ccccc2)CC1`, the Potency was 20.6 µM (active).

For `O=C(Nc1ccc(OCCO)cc1)c1csc([C@H]2C[C@H](O)[C@@H](CO)O2)n1`, the Potency entry was “inactive”. As for `Cn1nc(N)c2ncc(C(Cl)(Cl)Cl)nc21`, the entry is “inactive”; as for `COc1ccc(-c2ccc(C(=O)NCCN3CCOCC3)c3occc23)c(C)c1`, 18.4 µM (active). With `CCCC(=O)N1CCC1(C)C(=O)NCc1ccc(SC)cc1` (stereo not drawn), the Potency entry was “inactive”.

In the case of `Oc1ccc(-c2nnc(Nc3ccccc3)c3ccccc23)cc1`, the Potency entry was “inactive”.

For `O=C(COC(=O)c1ccccc1O)NCc1ccco1`, the Potency result is “inactive”. With `CCC1(C)Cc2c(sc3[nH]c(=S)n(Cc4ccccc4)c(=O)c23)CO1` (stereo not drawn) the figure was 14.6 µM (active); with `c1ccc(Cn2nnc3c(NCC4CC4)ncnc32)cc1`, “inactive”. As to `Cc1cccc(C=CC(=O)c2ccc(Cl)cc2)c1`, the Potency result is “inactive”. Turning to `COc1ccc(OC)c(CN2C(=O)CCC2(C)c2nnnn2Cc2ccccc2)c1` (stereo not drawn), the Potency result was “inactive”.

Turning to `O=C(Nc1ccc(Br)cn1)c1ccc([N+](=O)[O-])o1`, the Potency is 10.3 µM (active). On to `COc1cccc(-n2c(SCC(=O)NC3CCS(=O)(=O)C3)nc3ccccc3c2=O)c1` (stereo not drawn), for which the Potency result was “inactive”. As for `COC(=O)c1cn(CC(=O)NCc2cccs2)c2ccccc12`, the entry is “inactive”; as for `COc1ccccc1-n1nnnc1S(=O)(=O)Cc1ccc(Cl)cc1`, 16.4 µM (active); as for `Cc1ccc(S(=O)(=O)N2[C@@H](Cc3ccccc3)CO[C@H]2CC(=O)OCc2ccccc2)cc1`, “inactive”.

`COC(=O)C1C(=O)NCC1c1ccc(C)cc1` (stereo not drawn): the Potency entry was “inactive”. With `CCNC(=O)C1(C)CCCN(C(=O)c2c(C)noc2C)C1` (stereo not drawn), the Potency result was “inactive”. On to `CC1(C(=O)Nc2ccc3c(c2)OCCO3)CSCC(=O)N1CCOc1ccccc1` (stereo not drawn), for which the Potency result was “inactive”.

On to `CC1(C(=O)NS(=O)(=O)c2ccccc2)CCN1C(=O)Cc1ccc(-c2ccccc2)cc1` (stereo not drawn), for which the Potency result was “inactive”. With `Cc1cccc(CN2CCC(CNC(=O)Nc3ccc(F)c(Cl)c3)CC2)c1`, the Potency was 14.6 µM (active).

As for `Cc1ccc(-c2cnc(C(O)c3cccc(C)c3C)[nH]2)cc1` (stereo not drawn), the Potency result was “inactive”. With `Nc1nc(NCC2CCCO2)nc(Nc2ccccc2F)c1[N+](=O)[O-]` (stereo not drawn) the entry was “inactive”.

Take `OC[C@@H]1CN(Cc2ccc(Cl)cc2)C[C@H](n2cnc3c(NCc4ccncc4)ncnc32)O1`: the Potency result is “inactive”. For the compound `O=C1c2ccccc2C(c2nc3ccccc3[nH]2)N1c1ccccc1` (stereo not drawn), the Potency entry was “inactive”. Turning to `CC(=O)Oc1ccc2c(c1)C(=O)c1ccccc1C2=O`, the Potency entry was “inactive”. With `CCCCC[C@H](C)N1C[C@@H](COCc2ccccc2)Oc2cc(N3CC[C@@H](N(C)C)C3)ccc2S1(=O)=O`, the Potency is 18.4 µM (active). Regarding `COc1cccc(-c2cc3nc(NCc4ccccc4OC)n(C)c(=O)c3s2)c1`, the Potency entry was “inactive”. As for `COc1ccc2oc(=O)cc(-c3cc4ccccc4o3)c2c1`, the entry is “inactive”; as for `CCC(C)CN1C(=O)CN(S(C)(=O)=O)CC1(C)C(=O)Nc1ccc2c(c1)OCCO2` (stereo not drawn), “inactive”; as for `CCOC(=O)N(C)c1c(CC)nc2c(OCc3ccccc3C(=O)OC)cccn12`, “inactive”. As for `CN(c1ccccc1)S(=O)(=O)c1ccc(Cl)c(C(=O)NCCc2c[nH]c3ccccc23)c1`, the entry is “inactive”; as for `CC(NC(=O)c1ccccc1F)c1cccc2ccccc12` (stereo not drawn), “inactive”; as for `COc1ccccc1-n1c(SCC(=O)Nc2ccc(Cl)cc2)nc(O)c(Cc2ccccc2)c1=O`, “inactive”.

Consider `CCOc1cc(/C=N/NC(=O)c2c(C)nc3ccc(Cl)cn23)ccc1O`, for which the Potency entry is “inactive”. As for `O=C(COC(=O)c1cc[n+]([O-])cc1)Nc1ccc(Cl)c(C(F)(F)F)c1`, the entry is “inactive”.

In the case of `CCc1ccc(-n2c(SCc3cc(=O)n4cc(Br)ccc4n3)nc3[nH]ncc3c2=O)cc1`, the Potency is 18.4 µM (active).

With `O=C1c2ccccc2NC(c2ccc(-c3cccc(Cl)c3)o2)N1O` (stereo not drawn), the Potency was 20 µM (active).

As to `COc1cc(/C=C/C(=O)N2c3ccccc3Sc3ccc(C(F)(F)F)cc32)cc(OC)c1OC`, the Potency entry is “inactive”. For the compound `COC(=O)COc1cccc2c(=O)n(CC(=O)NCc3ccccc3)ccc12`, the Potency was 2.31 µM (active). In the case of `Cc1cc(Br)ccc1NC(=O)CCCOc1cc(=O)n(C)c2ccccc12`, the Potency entry was “inactive”. `CCOC(=O)C1=C(C)N=c2s/c(=C\C(=O)OC)c(=O)n2C1c1ccc(OC)cc1` (stereo not drawn): the Potency entry was “inactive”. With `C=CCOc1ccccc1CNn1c(C)n[nH]c1=S` the entry was “inactive”; with `COc1ccc(-n2nnnc2-c2nc3ccccc3s2)cc1`, “inactive”.
